High-throughput results from PubChem BioAssay.
Only some compounds are listed: those with a hit (about 10% of all), similar ones and a draw of the others.
BAZ2B block = inhibitors of human BAZ2B bromodomain. Q9UIF8. AlphaScreen BAZ2B-H3K14Ac peptide displacement. Potency, µM (highest dose often 114 µM), inactives show at the top dose activity change, negative = inhibition, hits mostly inhibitors. actives 4.4% (n = 360,000). AID 504333; further: potency means the concentration at half of the fitted maximal effect; on the % scale 0 is the no-effect control and ±100 the full control effect; nearly all actives have a fitted effect of over 60% in size
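Compounds, titrated to a top concentration of 110 uM, were incubated 30 min at room temperature with preformed BAZ2B/acetyl-K14 H3 peptide complex (50 nM each). Proximity signal was measured by AlphaScreen after 20 min with beads.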
HP1b chromo inh = blocks HP1-beta chromodomain binding to methylated histone tails | Potency, µM (series often up to 114 µM), for the others: at the highest dose activity change, negative = inhibition, most hits filed as inhibitors | AlphaScreen HP1-beta / biotin-H3K9me3 peptide binding | actives 0.56% (n = 390,000) | P83916; further: potency means the concentration at half of the fitted maximal effect; nearly all actives have a fitted effect of over 70% in size
Target sequence (P83916 whole entry, looked up): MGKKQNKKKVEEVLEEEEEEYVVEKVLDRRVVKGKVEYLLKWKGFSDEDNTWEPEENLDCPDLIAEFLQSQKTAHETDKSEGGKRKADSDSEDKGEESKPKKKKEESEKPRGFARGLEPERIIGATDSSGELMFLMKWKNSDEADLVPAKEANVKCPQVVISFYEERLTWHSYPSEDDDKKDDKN
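AlphaScreen: HP1-beta (50 nM) preformed 30 min with biotin-H3(1-18)K9me3 peptide (50 nM) in PBS pH 7.4, 0.01% Tween-20. Compound added for 30 min at RT, then streptavidin donor/nickel chelate acceptor beads (10 ug/mL) for 30 min.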
G9a block = G9a (human) methyltransferase inhibition | AID 504332 | actives 8.8% (n = 350,000) | Potency, µM (doses to about 102 µM), for the others: at the top dose activity, negative = inhibition, actives largely listed as inhibitors | G9a H3K9 monomethylation, AlphaScreen, 2 h | Q96KQ7; further: potency means the concentration at half of the fitted maximal effect; on the % scale 0 is the no-effect control and ±100 the full control effect; nearly all actives have a fitted effect of over 75% in size
Target sequence (Q96KQ7 913-1193 limits assumed): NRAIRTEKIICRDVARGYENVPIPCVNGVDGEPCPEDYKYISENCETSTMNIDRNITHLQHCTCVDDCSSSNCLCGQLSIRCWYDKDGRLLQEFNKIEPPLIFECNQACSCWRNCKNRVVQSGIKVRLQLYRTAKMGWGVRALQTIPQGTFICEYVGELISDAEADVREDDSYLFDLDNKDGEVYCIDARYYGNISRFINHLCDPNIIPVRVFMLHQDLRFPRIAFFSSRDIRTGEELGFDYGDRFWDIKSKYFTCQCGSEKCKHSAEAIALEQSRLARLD
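AlphaScreen detection with an anti-monomethyl H3K9 antibody quantified product after a 2 h room-temperature reaction containing 500 nM biotinylated H3K9 peptide, 20 µM SAM and 20 nM enzyme, which had been preincubated 15 min with compound.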
L3MBTL1 inh-1 = inhibitors of human L3MBTL1 | actives 0.66% (n = 230,000) | AlphaScreen L3MBTL1–H3K9me1 peptide binding | Potency, µM (highest dose often 57.1 µM), without a hit: at the highest dose activity, negative = inhibition, hits mostly inhibitors; further: potency means the concentration at half of the fitted maximal effect; on the % scale 0 is the no-effect control and ±100 the full control effect; nearly all actives have a fitted effect of over 60% in size
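First, the protein-peptide complex forms for 30 min at room temperature (L3MBTL1 50 nM, biotinylated H3K9me1 peptide 75 nM). Next, compounds are pin-transferred and incubated 30 min. Finally, AlphaScreen beads are added and read after 30 min.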
JMJD2A Tudor inh = JMJD2A Tudor domain (human) inhibition; O75164; AlphaScreen JMJD2A-Tudor / H3K4me3 peptide binding; Potency, µM (highest dose often 114 µM), inactives show at the top dose activity change, negative = inhibition, usual class: inhibitors; actives 4.4% (n = 390,000); further: potency means the concentration at half of the fitted maximal effect; on the % scale 0 is the no-effect control and ±100 the full control effect; nearly all actives have a fitted effect of over 50% in size
GLS inhibitor = blocks human kidney-isoform glutaminase activity | GLS enzymatic activity, qHTS titration | Potency, µM (top dose mostly 45.5 µM), inactives show at the highest dose activity change, negative = inhibition, hits mostly inhibitors | actives 0.21% (n = 410,000) | AID 624170; further: potency means the concentration at half of the fitted maximal effect; on the % scale 0 is the no-effect control and ±100 the full control effect
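Human kidney-isoform GLS in 45 mM KH2PO4 pH 8.2, 0.02% Tween-20, with compound, started with 1mM L-Glutamine (added stock). Glutamate oxidase/HRP/Amplex red coupled fluorescence read at start and after 30 min at RT.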
L3MBTL1 inh-2 = validation of human L3MBTL1 methyl-lysine binding inhibitors | actives 91% (n = 500) | L3MBTL1 methyl-lysine binding inhibition, biochemical qHTS | AID 540279 | shares compounds with L3MBTL1 inh-1 | Potency, µM, most hits filed as inhibitors; further: potency means the concentration at half of the fitted maximal effect; nearly all actives have a fitted effect of over 70% in size
L3MBTL1 ctr = interferes with AlphaScreen signal in L3MBTL1 counterscreen. shares compounds with L3MBTL1 inh-1. AlphaScreen counterscreen, signal inhibition. Potency, µM (doses to about 57.1 µM), for inactives: at the top dose activity change, negative = inhibition, usual class: inhibitors. 500 tested, under 10 active; further: potency means the concentration at half of the fitted maximal effect; 0% is about no effect
ME-1 prolif = ME-1 cell growth inhibition; actives 20% (n = 140); AID 504370; Potency, µM (doses to about 56.1 µM), for inactives: top-dose activity change, negative = inhibition, usual class: inhibitors; ME-1 cell proliferation, ATP luminescence, 48 h; shares compounds with BAZ2B block
Numbers without * were called inactive; ? = inconclusive; / = not tested or not shown; [ ] = dose if it differs, or a comment. The call rests on the fitted dose curve; in most records, active means well fitted curve in the direction sought with a large enough effect; inconclusive means small, poorly fitted or top-dose-only effect, or another doubt; inactive means no such curve, though single readings can be large; an effect the other way counts as inactive or inconclusive.

SMILES	BAZ2B block	HP1b chromo inh	G9a block	L3MBTL1 inh-1	JMJD2A Tudor inh	GLS inhibitor	L3MBTL1 inh-2	L3MBTL1 ctr	others
COc1cccc(-c2nc(SC(C(C)=O)C(=O)N(C)C)c3c(=O)n(C)c(=O)n(C)c3n2)c1 (configuration not stated)	4%	11%[57 µM]	11%[59 µM]	/	-17%	-10%	/	/
Cc1cccc(/C=C(\C(=O)O)c2ccc(S(=O)(=O)N3CCCC3)s2)c1	/	-10%	/	28µM*	?	40%	5.3*	3%
Cc1cc(C(=O)O)ccc1-c1ccc(/C=C2\NC(=O)N(Cc3ccccc3Cl)C2=O)o1	45µM*	?	25µM*	18µM*	45µM*	-12%	7.5*	35%
Cc1c(O)cc2c(c1O)C(=O)CC(c1ccc(O)cc1)O2 (configuration not stated)	56µM*	-6%	?	4µM*	?	-28%	6.7*	7%
CC(C)OC(=O)c1cc(=O)[nH]c2ccccc12	3%	15%	-2%	-1%	-14%	6%	/	/
COCc1cc(O)c(O)c(O)c1-c1c(COC)cc(O)c(O)c1O	/	/	1µM*	/	/	/	/	/	ME-1 prolif=-27%
CC(NC(=O)c1ccc2c(c1)N(Cc1ccc(Cl)cc1)C(=O)c1ccccc1S2=O)c1ccccc1 (configuration not stated)	-13%	21%	-46%[59 µM]	/	-14%	8%	/	/
O=C(O)c1cccc(NC(=S)N/N=C/c2cccc(O)c2)c1	-23%	-7%	-23%	16%	-17%	5%	/	/
COc1ccc(CN2CCN(c3ccc(F)cc3)CC2)c(OC)c1OC	-34%	1%	-3%[59 µM]	-8%	-31%	20%	/	/
Cc1ccc(-n2nnnc2CNC(=O)c2ccc(F)cc2)cc1C	8%	26%[57 µM]	5%[59 µM]	/	-17%	3%	/	/
Cc1c(C(=O)OCC2CCCO2)[nH]c2c1C(=O)CC(c1ccco1)C2 (configuration not stated)	22µM*	?	18µM*	14µM*	?	-2%	6*	-2%
COCCN(C(=O)COC(=O)c1cc2c(s1)CCC2)c1c(N)n(Cc2ccccc2)c(=O)[nH]c1=O	8.9µM*	-95%	10µM*	2.5µM*	8.9µM*	10µM*	0.84*	-2%
COC(=O)c1c(C)[nH]c(C(=O)C(C)OC(=O)C2CC(=O)N(CCc3ccccc3)C2)c1C (configuration not stated)	56µM*	16%	-31%[2.33 µM]	28µM*	-13%	-7%	27*	5%
COCCN(C(=O)COC(=O)Cc1coc2cc(C)ccc12)c1c(N)n(Cc2ccccc2)c(=O)[nH]c1=O	?	7%	?	25µM*	-26%	-4%	27*	1%
O=C(NCCCN1CCOCC1)C(=O)c1c[nH]c2ccccc12	5%	19%	-8%	/	-1%	-16%	/	/
COc1ccc(N2Cc3cccc(C(=O)NC(C)CCc4ccco4)c3C2=O)cc1 (configuration not stated)	35µM*	?	?	14µM*	45µM*	0%	2.7*	9%
CNc1ncncc1-c1ccccc1C	/	/	20%[0.501 µM]	/	/	/	/	/
CC(=O)Nc1ccn(C2OC(C(COC(C)=O)NC(=O)C(COCc3ccccc3)NC(=O)OC(C)(C)C)C(OC(C)=O)C2OC(C)=O)c(=O)n1 (configuration not stated)	/	13%	/	/	-16%	/	/	/
COC(=O)c1ccc(CSCc2ccc(C(=O)OC)o2)o1	5%	29%	28%	/	1%	0%	/	/
COc1ccc(-c2nc(N3CCN(S(=O)(=O)c4ccc(F)cc4)CC3)c3ccccc3n2)cc1	/	37%	/	/	-20%	/	/	/
O=C(O)CNc1ccccc1C(=O)O	?	-1%	/	22µM*	56µM*	2%	3*	1%
COc1ccc(-c2nc(Cn3c(SCc4cccc(C(F)(F)F)c4)nc4cccnc43)c(C)o2)cc1OC	-37%	8%	?	/	-36%	-4%	/	/
O=C(O)c1cc(-c2ccco2)nc2ccccc12	?	45µM*	28µM*	22µM*	25µM*	?	3*	-5%
O=C(Nc1ccc(C(=O)OCc2cc(=O)n3c4c(sc3n2)CCCC4)cc1)c1ccc(Cl)cc1	-4%	28%	-4%[12.7 µM]	/	10%	0%	/	/
Cc1ccc(N=C2NC(=O)S/C2=C\c2ccco2)cc1	63µM*	1%	?	25µM*	18µM*	-5%	12*	7%
SMILES	BAZ2B block	HP1b chromo inh	G9a block	L3MBTL1 inh-1	JMJD2A Tudor inh	GLS inhibitor	L3MBTL1 inh-2	L3MBTL1 ctr	others
O=c1cc2c(=O)oc3cc(O)c(O)oc3c2c(O)c1O	1.8µM*	1.6µM*	/	0.32µM*	1.4µM*	?	0.17*	?	ME-1 prolif=-15%
CCNC(=O)COC(=O)c1cc(-c2ccco2)nc2ccccc12	50µM*	?	40µM*	25µM*	56µM*	?	4.2*	6%
COCCCN1CCN(C2Cc3ccccc3Sc3ccc(Cl)cc32)CC1 (configuration not stated)	?	-13%	?	-5%	22µM*	3%	/	/	ME-1 prolif=-22%[25.6 µM]
Cc1ccc(CN2CCN(C3CCN(C(=O)c4ccc(C)cc4)CC3)C(=O)C2=O)cc1	0%	10%	0%[59 µM]	/	-15%	-5%	/	/
Cc1nn(-c2ccccc2)c2nc(-c3ccco3)cc(C(=O)O)c12	?	9%	20µM*	11µM*	?	7.1µM*	1.1*	3%
O=S(=O)(Nc1c(O)ccc2ccccc12)c1ccccc1	/	?	/	/	?	16%	/	/
O=C(O)c1ccccc1NCc1cccnc1	/	47%	/	/	-2%	17%	/	/
COc1ccccc1CCNC(=O)C(=O)NCC(c1ccco1)S(=O)(=O)c1ccc(F)cc1 (configuration not stated)	0%	23%	4%[59 µM]	/	3%	-4%	/	/
O=C(CSc1nnc(-c2ccco2)o1)c1ccc[nH]1	45µM*	6%	40µM*	28µM*	-26%	2%	19*	1%
COc1cccc(Sc2nc(N(C)C)ncc2S(=O)(=O)c2ccc(Cl)cc2)c1	/	37%	/	/	-13%	/	/	/
